Test results: article PMC12136788
Where a chain is given by its changes, count along the chain named. The full ranking holds about 5,800 sequences; the median of “enrichment r” is about 0.68, and the highest 2% start at about 11. Only a selection was taken, and the highest values are over-represented in it overall.

T1: UNK ZnF1-6 (called full-length) (human, UniProt Q9C0B0 30-357)
T1 sequence: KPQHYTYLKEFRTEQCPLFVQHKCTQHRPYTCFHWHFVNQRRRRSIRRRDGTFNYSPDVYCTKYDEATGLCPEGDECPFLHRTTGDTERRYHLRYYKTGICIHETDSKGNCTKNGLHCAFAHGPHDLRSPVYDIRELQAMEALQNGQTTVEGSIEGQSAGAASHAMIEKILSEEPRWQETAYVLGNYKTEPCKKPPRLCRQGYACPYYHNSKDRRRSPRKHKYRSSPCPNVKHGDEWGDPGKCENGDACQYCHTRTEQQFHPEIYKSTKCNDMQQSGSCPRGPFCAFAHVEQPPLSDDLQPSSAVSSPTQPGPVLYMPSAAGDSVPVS

B1: chr1:3780741:3780842:-|3pUTR|ENSG00000130764|unk|total|mutant (ssRNA)
RNA: GGGAGUUCUACAGUCCGACGAUCCCAAGCCGCUGGGACUACAGGUGUGUGCCACUAAGCUCAGCUAAUUUUUGUAUUUUCCGCCGAGACGGGGUUUCACCAUUUUGACCAGGAUGGUCUUGAUCUCUUGACCUCAUGAUCUGUCAACAGAGGAUUGAGCAUCA
B2: chr20:45898604:45898705:+|3pUTR|ENSG00000064601|unk|total|mutant (ssRNA)
RNA: GGGAGUUCUACAGUCCGACGAUCAGAGCCCUGUACAUCCCAGACUGGGCCCAGGGUCUCCCACCGACAGCCUGGGGGCAAGUCCGCACUUUAUUCCCGCAGCAGUUCCUGAAUGGGGUGGCCUGGCCCCUUCUCUGCUUAAAGCAACAGAGGAUUGAGCAUCA
B3: chr17:47844907:47847298:-|three_prime_utr|ENSG00000189120|control|control|control (ssRNA)
RNA: GGGAGUUCUACAGUCCGACGAUCAAGGUGCGUAUUUAUUCAGGGAGGAGGAAAAGUGGUGCAGGGACAGGGAGAUGGGGCGCUAGGGGUUCUUAGUCUCUGGGGCUACUAGGCAGGAUGAAUUUGACUGGGUCGGUAGGAGCUCAACAGAGGAUUGAGCAUCA
B4: chr8:23843870:23844003:-|3pUTR|ENSG00000159167|msi1|FALSE|unique (ssRNA)
RNA: GGGAGUUCUACAGUCCGACGAUCAAUUCCAGAGGACUCUGCUUAAACAAAGCAGUAUAUAAUAACUUUAUUGCAUAUAGAUUUAGUUUUGUAACUUAGCUUUAUUUUUCUUUUCCUGGGAAUGGAAUAACUAUCUCACUUCCACAACAGAGGAUUGAGCAUCA
B5: ENSG00000070961:be:win_251|CDS|ENSG00000070961|bound_else_gene|NA|bound_elsewhere_windowed (ssRNA)
RNA: GGGAGUUCUACAGUCCGACGAUCUGUUUGGAAAGAAUUUUAUACCUCCUAAAAAGCCAAAAACCUUUCUUCAAUUAGUAUGGGAAGCAUUACAAGAUGUCACUUUAAUUAUAUUAGAAAUUGCAGCCAUAGUAUCAUUGGGCCCAACAGAGGAUUGAGCAUCA
B6: chr6:142752714:142752806:-|3pUTR|ENSG00000010818|msi1_unk|FALSE|overlapping (ssRNA)
RNA: GGGAGUUCUACAGUCCGACGAUCUUUUCUUUACUUUGCUUAUAUUCUUAUAAGCAUUUUUUAGCAGUAAUUUGUACAUAUUUUAGAAUUUGUGUAUCUGCUUUGUAAUAAAUGUAAUUUCUUUCCUUUUUUGGACACUUGGAUCAACAGAGGAUUGAGCAUCA
B7: chr17:67340809:67340863:-|CDS_3pUTR|ENSG00000197170|msi1_unk|FALSE|overlapping (ssRNA)
RNA: GGGAGUUCUACAGUCCGACGAUCACAAAACUACGCAUCUCAUAGCCAAAGAGGAGAUGAUACAUAAUCUACAAUAAGGGUCUUAGUGCUUUAGAAAAAAGUUAAAAUUGGAAGUCAUUAAAAAAAGACUGUUAUAAUGGUGUACAACAGAGGAUUGAGCAUCA
B8: ENSG00000070961:be:win_6101|3pUTR|ENSG00000070961|bound_else_gene|NA|bound_elsewhere_windowed (ssRNA)
RNA: GGGAGUUCUACAGUCCGACGAUCUAAAGAUCUUGGAUCCCAUUAUAUAGUAUGUAUAGCUGAAAUCUGUAAUUCAAUCACUUUUUCUCUUUUAUCCUCUAACCAAAAAAUUGUUUAAUUUUGCAUCCCAAAUGUUUUUAAUCUCAACAGAGGAUUGAGCAUCA
B9: chr4:110049619:110049852:-|3pUTR|ENSG00000170522|msi1|FALSE|unique (ssRNA)
RNA: GGGAGUUCUACAGUCCGACGAUCUUGUUCAAUGUGACAUAAUAGUAUUAUAAUUGGUUAAGUAGCUUAAUGAUUAGGCAAACUAGAUGAAAAGAUUAGGGGCUUCCACACUGCAUAGAUUACACGCACAUAGCCACGCAUACACAACAGAGGAUUGAGCAUCA
B10: chr3:167478683:167478996:-|three_prime_utr|ENSG00000174776|control|control|control (ssRNA)
RNA: GGGAGUUCUACAGUCCGACGAUCCUGCCUUUUAUUUUAUUUUAUAUUUAAACUUCAGGAAGUUUUCUCUUCAUGGGAUAAUUUAGUACUGCUUUUAUCUAUCAUCUGUCAAUUUCUCUGUAUUCUUAAUAAAAUAAAUAUUGACAACAGAGGAUUGAGCAUCA
B11: chr5:134606522:134606623:-|3pUTR|ENSG00000152700|msi1_unk|FALSE|overlapping (ssRNA)
RNA: GGGAGUUCUACAGUCCGACGAUCAACUAUAAACCAUAUUUAAAAGCUCAUCAUGUUAAAUUUUUUAUGUACUUUUCUGGAACUAGUUUUUAAAUUUUAGAUUAUAUGUCCACCUAUCUUAAGUGUACAGUUAAUAAUUAGCUUCAACAGAGGAUUGAGCAUCA
B12: chr9:14618660:14618761:-|3pUTR|ENSG00000175893|msi1|FALSE|unique (ssRNA)
RNA: GGGAGUUCUACAGUCCGACGAUCUUAGCUUUCCACAGGGAUUUCUUGAAAUGCUUUUGUUAUUAAACUCAAAAGGCAGUGAUUAGGAUGAAAUAAUUGUACAUAAUUUAUUUUAGUACUGACAGUGUUACAGAUUCUAAUUUACAACAGAGGAUUGAGCAUCA
B13: chr5:134606522:134606623:-|3pUTR|ENSG00000152700|msi1_unk|total|mutant (ssRNA)
RNA: B11 RNA with U83C, A84C, U97C, A98C, U138C, A139C
B14: ENSG00000070961:be:win_6051|3pUTR|ENSG00000070961|bound_else_gene|NA|bound_elsewhere_windowed (ssRNA)
RNA: GGGAGUUCUACAGUCCGACGAUCCAGAAAUUUCCAGAGCAUUAUGUAGGUAGAAAAAAAUGCAAGCAAGCUGUUAAAGAUCUUGGAUCCCAUUAUAUAGUAUGUAUAGCUGAAAUCUGUAAUUCAAUCACUUUUUCUCUUUUACAACAGAGGAUUGAGCAUCA
B15: ENSG00000198589:be:win_9001|3pUTR|ENSG00000198589|bound_else_gene|NA|bound_elsewhere_windowed (ssRNA)
RNA: GGGAGUUCUACAGUCCGACGAUCUUCUUCAGCACUAAUAUUUCUGGGAUUUAAAUAGUAAUGUUUAAAUUAUGGUAAAUGUAAUUUAAAACAUCUCAAUUAAGUCUGUCUAUCAAUAUUGUUCUUCAAGCAUGUUUUAGACCUCAACAGAGGAUUGAGCAUCA
B16: chr4:113382420:113382521:+|3pUTR|ENSG00000145362|msi1|FALSE|bound_elsewhere (ssRNA)
RNA: GGGAGUUCUACAGUCCGACGAUCUCUUCAGGUCUUUAGAUCUUGGACAAGUUGGCAGGGUAUUUUAAAAGCUAUAACUACUGUAGUUUUCCAGUUUUCAUUGCUGCUUUAGCAAACCACGCUGUCUUACAGUGGUACUUUCUUCAACAGAGGAUUGAGCAUCA
B17: chr2:171482635:171482736:+|3pUTR|ENSG00000115827|unk|FALSE|unique (ssRNA)
RNA: GGGAGUUCUACAGUCCGACGAUCCAAGAGUGUUUCAGAAUAGGAUGUCUUAAGACUUCAGUCAUGUCAGAGAUUUUUUUUUUUAGGUGAUUAUUGAGUUUCUCCUUCUCCUUUAAGUCAUCACCUUCCUUUUAUGAAAUGAUACAACAGAGGAUUGAGCAUCA
B18: chr9:104535772:104536723:-|CDS|ENSG00000204246|control|control|control (ssRNA)
RNA: GGGAGUUCUACAGUCCGACGAUCGACAAGCUCAUUUCUCUGUUUUAUGGGGUAGUGACACCCAUGCUGAAUCCUAUACUCUAUAGCUUGAGAAAUAAGGAUGUAAAAGCUGCUGUAAAAUAUUUGCUGAACAAAAAACCAAUUCAACAGAGGAUUGAGCAUCA
B19: chr8:23842113:23842214:-|3pUTR|ENSG00000159167|msi1|FALSE|unique (ssRNA)
RNA: GGGAGUUCUACAGUCCGACGAUCACUUUAGACAUUUUUGUGCCAUUAUAUUUGCAUUAUGUAUUUAUAAUUUAAAUGAUAUUUAGGUUUUUGGCUGAGUACUGGAAUAAACAGUGAGCAUAUCUGGUAUAUGUCAUUAUUUAUCAACAGAGGAUUGAGCAUCA
B20: ENSG00000112936:stop:overlap|stop_codon|ENSG00000112936|stop_codon|NA|stop_codon (ssRNA)
RNA: GGGAGUUCUACAGUCCGACGAUCGAUGCAGAGGGCAGAGCAUCUCUGUCACCAGCAUAAGGCCUUGUGCUGCGGAAACCCAGUAGGCUCCUGGAGGCCCUGGUCAGCUUGCUUGGAAUCCAGCAGGCAGCUGGGGCUGAGUGACAACAGAGGAUUGAGCAUCA
B21: ENSG00000170312:stop:overlap|stop_codon|ENSG00000170312|stop_codon|NA|stop_codon (ssRNA)
RNA: GGGAGUUCUACAGUCCGACGAUCGCAAAAUGGCACUGAAUCAUCCAUAUUUUAAUGAUUUGGACAAUCAGAUUAAGAAGAUGUAGCUUUCUGACAAAAAGUUUCCAUAUGUUAUAUCAACAGAUAGUUGUGUUUUUAUUGUUACAACAGAGGAUUGAGCAUCA
B22: chr2:69942770:69942871:+|3pUTR|ENSG00000059728|unk|FALSE|unique (ssRNA)
RNA: GGGAGUUCUACAGUCCGACGAUCUGUUUCCAGAUGUUUCUUUAUGUAAAUAUGACGCCAAUGUAAAUCCUGUGUCAAGAUCAUAGAGAAUGGUGCUUUUUACUACAGUUAGCACAUGCAUUUUUAGAAACUACUACAUGUUUUCAACAGAGGAUUGAGCAUCA

The binders below were run against T1, UNK ZnF1-6 (called full-length) (assay: nsRBNS (natural sequence RNA bind-n-seq); RBNS binding buffer (assumed for nsRBNS): 25 mM Tris pH 7.5, 150 mM KCl, 3 mM MgCl2, 0.01% Triton X-100, 500 ug/ml BSA, 20 U/ml SUPERase-In, 4 C; UNK is unkempt and MSI1 is Musashi-1; names of the RNAs are library labels; protein concentration not given here; high values mean tight binding).

In order of falling binding signal:
1. B8  39 enrichment R
2. B11  25.7 enrichment R
3. B9  14.6 enrichment R
4. B4  13.9 enrichment R
5. B5  5.79 enrichment R
6. B19  3.25 enrichment R
7. B14  3.07 enrichment R
8. B10  2.14 enrichment R
9. B6  2.11 enrichment R
10. B13  2.06 enrichment R
11. B3  1.32 enrichment R
12. B17  1.03 enrichment R
13. B2  1.01 enrichment R
14. B12  0.961 enrichment R
15. B7  0.932 enrichment R
16. B21  0.706 enrichment R
17. B1  0.591 enrichment R
18. B22  0.538 enrichment R
19. B18  0.451 enrichment R
20. B15  0.446 enrichment R
21. B16  0.392 enrichment R
22. B20  0.329 enrichment R
